# AmpC no deterg: qHTS Inhibitors of AmpC Beta-Lactamase (assay without detergent) | Potency, µM (series often up to 57.1 µM), inactives show top-dose activity change, negative = inhibition, hits mostly inhibitors | actives 0.52% (n = 330,000) | AmpC nitrocefin hydrolysis, absorbance 480 nm, 0.0001% Triton;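 also: plate controls were no compound for no effect and no enzyme for full effect; nearly all actives have a fitted effect of over 20% in size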
# Target sequence (P00811 whole entry, looked up): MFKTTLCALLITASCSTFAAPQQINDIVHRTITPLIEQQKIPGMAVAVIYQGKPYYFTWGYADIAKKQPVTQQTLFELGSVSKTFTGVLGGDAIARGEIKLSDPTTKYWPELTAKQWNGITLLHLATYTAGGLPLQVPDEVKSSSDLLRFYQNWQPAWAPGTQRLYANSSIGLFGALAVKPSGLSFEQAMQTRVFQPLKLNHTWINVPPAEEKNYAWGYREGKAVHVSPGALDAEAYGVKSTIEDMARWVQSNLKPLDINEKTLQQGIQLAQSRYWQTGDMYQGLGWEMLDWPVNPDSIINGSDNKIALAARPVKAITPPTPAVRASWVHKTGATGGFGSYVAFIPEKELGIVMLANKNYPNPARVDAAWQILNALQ
#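 AmpC (5.3 nM in the dispensed reagent) in 20 mM phosphate pH 7.0 with 0.01% (detergent screen) or 0.0001% Triton X-100 was preincubated with compounds for 15 min at room temperature. Nitrocefin was then added from an 800 uM solution, and hydrolysis was followed at 480 nm.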
# Sm TGR inh: qHTS Assay for the Inhibitors of Schistosoma Mansoni Peroxiredoxins; Potency, µM (top dose mostly 114 µM), without a hit: at the top dose activity change, negative = inhibition, usual class: inhibitors; AID 485364, 2010; actives 3% (n = 360,000); purified TGR, DTNB reduction, TNB absorbance 405 nm; Schistosoma mansoni thioredoxin glutathione reductase (TGR), Q962Y6; also: % is scaled to controls: 0 for no effect and ±100 for the full control effect; nearly all actives have a fitted effect of over 60% in size
#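 First, TGR (20 nM dispensed) and NADPH were mixed with compound. Second, a 15 min room-temperature incubation followed. Third, further NADPH and then DTNB were added to start the reaction. Finally, TNB absorbance was monitored kinetically.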
# Pf growth 96h: Primary qHTS for delayed death inhibitors of the malarial parasite plastid, 96 hour incubation; P. falciparum luciferase reporter growth, 96 h; Potency, µM (series often up to 28.7 µM), inactives show at the top dose activity change, negative = inhibition, most hits filed as inhibitors; actives 6.9% (n = 320,000); also: % is scaled to controls: 0 for no effect and ±100 for the full control effect
#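 Plates of compound plus infected erythrocytes (2% hematocrit, 0.05% parasitemia final) incubate 96 hours, 37 C, 5% CO2. Detection reagent added; reduced luminescence from the parasites' luciferase reporter flags inhibition.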
# Pf growth 48h: Primary qHTS for delayed death inhibitors of the malarial parasite plastid, 48 hour incubation; P. falciparum luciferase growth in erythrocytes, 48 h; Potency, µM (doses to about 28.7 µM), for the others: at the top dose activity change, negative = inhibition, actives largely listed as inhibitors; actives 5.9% (n = 310,000); AID 504832, 2011; also: % is scaled to controls: 0 for no effect and ±100 for the full control effect
#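 Luciferase-expressing P. falciparum in infected erythrocytes (2% hematocrit, 0.1% parasitemia final) in RPMI 1640/0.5% Albumax were exposed to compound for 48 hours at 37 C, 5% CO2; growth read as luminescence.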
# AmpC inh detg: qHTS Inhibitors of AmpC Beta-Lactamase (assay with detergent); actives 0.041% (n = 370,000); P00811; AmpC hydrolysis of nitrocefin, absorbance 480 nm, 0.01% Triton; Potency, µM (top dose mostly 114 µM), for the others: top-dose activity change, negative = inhibition, actives largely listed as inhibitors;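 also: 0% = no-compound wells and -100% = no-enzyme wells; nearly all actives have a fitted effect of over 25% in size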
#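 20 mM phosphate pH 7.0 + 0.01% (detergent screen) or 0.0001% Triton X-100; 5.3 nM AmpC reagent; cpd preinc 15 min RT; nitrocefin (800 uM stock) to start; A480 q20 s × 4 min; Activity was normalised to no-enzyme and no-compound control wells.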
# SARS PLP yeast: qHTS of Yeast-based Assay for SARS-CoV PLP; actives 0.19% (n = 330,000); S. cerevisiae expressing SARS-CoV PLpro, growth rescue; AID 485353, 2010; Potency, µM (highest dose often 32.9 µM), without a hit: at the top dose activity, positive = growth rescue, actives largely listed as activators; calls by dose curve; also: 0% is about no effect; nearly all actives have a fitted effect of over 55% in size
# * = called active by the depositor; i = inactive; u = inconclusive; x = not tested or not shown; ! = a repeat was not active. Most compounds without a hit are left out; they make up all but 12% or so of the library. Unless noted, calls follow the shape of the dose curve; as a rule, active = well fitted curve in the direction sought with a large enough effect; inconclusive = small, poorly fitted or top-dose-only effect, or another doubt; inactive = no such curve, though single readings can be large; an effect the other way counts as inactive or inconclusive. Potency is read from the fitted curve at half-maximal effect.
SMILES,AmpC no deterg,Sm TGR inh,Pf growth 96h,Pf growth 48h,AmpC inh detg,SARS PLP yeast
CCSC(C)CC1C/C(=N/O)c2c(CC)noc2C1 (configuration not stated),1%,2%,7%,15µM*,0%,u
Cc1cc(C(=O)COC(=O)c2ccc[nH]c2=O)c(C)n1-c1ccc(F)cc1,-24%,-15%,97%,126%,-9%,-21%
COc1ccccc1NC(=O)c1cc(-c2cc(OC)c(OC)c(OC)c2)nc2ccccc12,10%,3%,u,4.7µM*,4%,7%
COCCCNC(=O)c1ccc([N+](=O)[O-])cc1,8%,-2%,5%,30%,-3%,-2%
COC(=O)c1ccc(COC(=O)[C@@H]2CC(O)CN2S(=O)(=O)c2ccccc2[N+](=O)[O-])cc1 (some centres not stated),7%,-7%,0%,0%,0%,-7%
CCN(C(=O)c1cn(CC)c(=O)c2cc(OC)c(OC)cc12)c1ccc(C)c(C)c1,x,-2%,x,x,-7%,x
O=P(c1ccccc1)(c1ccccc1)C(c1ccccn1)P(=O)(c1ccccc1)c1ccccc1,52%,8%,9.3µM*,u,-4%,0%
CS(=O)(=O)c1ccc(C(=O)NNC(=O)c2ccccc2-n2cccc2)cc1,-23%,-17%,-26%,7%,5%,5%
Cc1cc(NC(=O)C2CCN(S(=O)(=O)c3ccc4[nH]c(=O)oc4c3)CC2)ccc1Br,x,-5%,x,x,3%,x
CC(C)CCn1c(SCC(=O)OCn2nnc3ccccc3c2=O)nc2ccccc2c1=O,21%,-11%,-2%,11%,u,-1%
COCCNC(=O)CCn1c(=O)c2cc(OC)c(OC)cc2n(CC(=O)Nc2ccccc2OC)c1=O,x,-7%,x,x,1%,x
CCOc1ccc(-c2csc(-c3c(N)c(C(=O)c4ccc5c(c4)OCO5)n4ccccc34)n2)cc1,x,0%,x,x,22%,x
Cc1ccc(N2C(=O)/C(=C/c3ccc(CN(CCC#N)S(C)(=O)=O)o3)C(=O)NC2=S)cc1,-27%,2.8µM*,u,24%,-10%,9%
CCCCN1CCc2nc(Nc3ccc(OC)cc3OC)ncc2C1,x,7%,x,x,4%,x
CCOC(=O)c1c(-c2ccc(C)cc2)csc1NC(=O)/C(C#N)=C/c1ccc(O)c(OC)c1,8.9µM*,-1%,u,u,-5%,6%
Cc1nnc(SCC2=C(C(=O)O)N3C(=O)C(NC(=O)Cn4ncc(Cl)c4C)C3SC2)s1 (configuration not stated),-17%,3.2µM*,u,u,-1%,-4%
CCCCC(CC)COC(=O)CC(C(=O)OCC(CC)CCCC)S(=O)(=O)O (configuration not stated),x,x,-2%,-4%,x,x
Cc1cc(NC(=O)c2cccs2)ncc1NC(=O)c1cccc(F)c1,-36%,x,5.2µM*,62%,1%,0%
CCOc1ccc(NC(=O)CN(C)C(=O)c2cc([N+](=O)[O-])ccc2N2CCOCC2)cc1OCC,57%,9%,-11%,u,-15%,x
COc1ccccc1NC(=O)N1c2ccccc2Sc2ccccc21,x,1%,x,x,4%,x
Cc1ccc(O)c(NC(=O)c2noc3c2CCc2ccccc2-3)c1,-15%,0%,9.3µM*,u,0%,-4%
CCOC(=O)C(CC)Sc1nnc(COc2ccc(C)cc2)n1-c1ccccc1 (configuration not stated),48%,-16%,u,13µM*,-3%,-22%
CCC(C)n1c(=O)c2sccc2n2c(CCCC(=O)N3CCN(c4ccccc4)CC3)nnc12 (configuration not stated),x,3%,x,x,-10%,x
Cc1cc2oc(C(=O)N(Cc3ccc(N(C)C)cc3)CC3CCCO3)c(C)c2cc1Cl (configuration not stated),x,4%,x,x,25%,x
CC(C)CC(=O)N1CCN(Cc2ccc(C(F)(F)F)cc2)CC1,165%,8%,-26%,-15%,-7%,-15%
SMILES,AmpC no deterg,Sm TGR inh,Pf growth 96h,Pf growth 48h,AmpC inh detg,SARS PLP yeast
COc1cccc(OC)c1C(=O)NC(C)C12CC3CC(CC(C3)C1)C2 (configuration not stated),27%,0%,u,x,0%,-40%
Cc1ccc(-c2cn(-c3ccccc3)c3[n+]2CCCS3)cc1,4%,2%,0.37µM*!,1µM*,u,2%
CCC1S/C(=N/N=C/c2ccco2)N(Cc2ccccc2)C1=O (configuration not stated),-53%,20µM*,u,u,-6%,1%
CC(C)Oc1cccc(C(=O)NC(=S)Nc2ccc(Cl)c(C(=O)O)c2)c1,-32%,40µM*,u,52%,-2%,u
Cc1cccc(OCC(=O)Nc2ccccc2C(F)(F)F)c1,0%,0%,31%,41%,-7%,29%
COc1ccccc1NC(=O)CN1CCN(CC(=O)Nc2cc(C)ccc2OC)CC1,-1%,-8%,31%,u,-2%,2%
Cc1c(-c2cccc(Cl)c2)nc2ccccc2c1C(=O)OC/C(O)=C(\C#N)c1nc2ccccc2[nH]1,-40%,2%,10µM*,-30%,-3%,1%
CC1CCCC(NCC(=O)Nc2ccc(C(N)=O)cc2)C1C (configuration not stated),-47%,4%,3%,-15%,0%,-1%
COCCn1c(SCC(=O)N2CCCCC2)nc2c([nH]c3ccccc32)c1=O,18%,10%,u,12µM*,-7%,3%
CCCCC(C(=O)O)C(C)CC(=O)NNC(=O)c1ccco1 (configuration not stated),63%,16%,4%,-21%,3%,0%
CCOc1ccccc1NC(=O)c1cc(-c2cc(OC)c(OC)c(OC)c2)nc2ccccc12,105%,-35%,u,u,-2%,-1%
O=C(O)c1cc(-c2ccc(-c3ccc(F)cc3)o2)nc2ccccc12,-20%,13µM*,120%,160%,-8%,-2%
COc1cccc(CNC2CCCc3ccccc32)c1OC (configuration not stated),-16%,-4%,2.9µM*,-9%,-1%,2%

# Source: PubChem BioAssay
